Hits are enriched below; roughly 19% of the tested compounds scored in any of these assays.
IL-1B inflam inh – inflammasome signaling inhibition, IL-1 beta readout | THP-1 LPS/ATP IL-1B secretion, AlphaLISA, 16 h; stronger effect = lower value | activity change, % at 57.5 µM | 360,000 compounds, 4.7% hits; in the data active means activity change below about -50%; inconclusive means mostly about -30% to -49%
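THP-1 cells pretreated 1 hr with compounds (up to 57.5 uM final), then stimulated with LPS (250 ng/mL final) plus ATP (1.25 mM final); secreted IL-1B measured by AlphaLISA after 16 hr, decreased signal indicating inhibition.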
DT40 TDP1 no CPT – qHTS for Inhibitors of human tyrosyl-DNA phosphodiesterase 1 (TDP1): qHTS in cells in absence of CPT. DT40 Tdp1-/- hTDP1 cells, no CPT, ATP luminescence, 48 h. Potency, µM (top dose mostly 46.2 µM), inactives show at the highest dose activity change, negative = growth inhibition, actives largely listed as inhibitors. 420,000 compounds, 15% hits. AID 686978, 2013; further: potency means the concentration at half of the fitted maximal effect; nearly all actives have a fitted effect of over 55% in size
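A cellular qHTS used chicken DT40 cells lacking endogenous Tdp1 but carrying stably transfected human TDP1. Compounds were applied without camptothecin, and cell growth kinetics were judged by ATP-dependent luminescence after ≥48 hr.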
DT40 TDP1 CPT – DT40-hTDP1 cell growth loss with CPT; 420,000 compounds, 12% hits; Potency, µM (highest dose often 46.2 µM), inactives show top-dose activity change, negative = growth inhibition, usual class: inhibitors; chicken DT40 Tdp1-/-;hTDP1 cells + 20 nM CPT, ATP luminescence, 48 h; further: potency means the concentration at half of the fitted maximal effect; nearly all actives have a fitted effect of over 55% in size
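Chicken DT40 Tdp1-/- cells complemented with human TDP1, 400 cells/well, exposed to compounds plus 20 nM camptothecin for at least 48 h at 37 C; viability read as ATP content by CellTiter-Glo luminescence.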
ELG1 repair inh – ELG1-dependent DNA repair inhibition | HEK293T ELG1-luciferase reporter, luminescence, 16 h; DNA damage induced by 5-fluorouridine | Potency, µM (highest dose often 46.1 µM), inactives show at the highest dose activity change, negative = inhibition, most hits filed as inhibitors | 330,000 compounds, 2.3% hits; further: potency means the concentration at half of the fitted maximal effect; nearly all actives have a fitted effect of over 55% in size
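5-Fluorouridine DNA damage + compound/DMSO, 2,000 cells/well, 16 h, 37 °C/5% CO2. ONE-Glo, 30 min RT, luminescence. Readout = decrease in reporter signal.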
TDP1 inh – TDP1 (human) enzyme inhibition | Q9NUW8 | recombinant TDP1, AlphaScreen DNA substrate cleavage | Potency, µM (highest dose often 130 µM), for the others: at the top dose activity change, negative = inhibition, most hits filed as inhibitors | 350,000 compounds, 0.28% hits; further: potency means the concentration at half of the fitted maximal effect; nearly all actives have a fitted effect of over 40% in size
Target sequence (Q9NUW8 whole entry, looked up): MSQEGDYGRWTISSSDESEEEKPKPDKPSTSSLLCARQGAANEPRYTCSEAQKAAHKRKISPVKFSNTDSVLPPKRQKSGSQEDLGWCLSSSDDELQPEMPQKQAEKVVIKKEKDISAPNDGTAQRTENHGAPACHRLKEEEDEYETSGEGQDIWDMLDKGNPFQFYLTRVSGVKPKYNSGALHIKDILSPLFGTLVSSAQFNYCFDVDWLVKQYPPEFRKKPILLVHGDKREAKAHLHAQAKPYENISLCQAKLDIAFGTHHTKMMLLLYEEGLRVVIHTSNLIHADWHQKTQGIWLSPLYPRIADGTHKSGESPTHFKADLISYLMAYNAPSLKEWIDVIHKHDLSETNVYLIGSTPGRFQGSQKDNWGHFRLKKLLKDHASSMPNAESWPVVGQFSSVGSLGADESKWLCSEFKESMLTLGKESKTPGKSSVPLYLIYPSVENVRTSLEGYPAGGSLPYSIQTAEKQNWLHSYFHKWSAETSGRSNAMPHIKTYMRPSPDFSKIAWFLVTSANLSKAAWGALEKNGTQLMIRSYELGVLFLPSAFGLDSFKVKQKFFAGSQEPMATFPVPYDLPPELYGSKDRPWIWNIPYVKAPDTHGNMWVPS
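Tdp1 1 nM final; 15 min RT w/ cpd; substrate 15 nM, 5 min; beads 10 ug/ml, 10 min; AlphaScreen read. Neg ctrl: no enzyme.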
Giardia killer – kills Giardia lamblia. Giardia lamblia trophozoite viability. activity change, % at 7.66 µM, hits read low. 340,000 compounds, 0.15% hits. AID 540267; in the data active means activity change below about -80%; inconclusive means between about -30% and that limit;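 further: parasites exposed to compound for two days anaerobically before the ATP read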
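Trophozoite viability was measured as ATP-dependent luminescence, read 15-30 min after reagent addition. Before that, parasites at 100 cells/well were exposed to compounds for 48 h, anaerobically, at 37 deg C.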
* marks the source's active call; other numbers are inactive results; ? = inconclusive; nt = no result given; [ ] = remark or other dose. Unless noted, the call rests on the fitted dose curve; in most records, active means well fitted curve in the direction sought with a large enough effect; inconclusive means small, poorly fitted or top-dose-only effect, or another doubt; inactive means no such curve, though single readings can be large; an effect the other way counts as inactive or inconclusive. On the % scale 0 is the no-effect control and ±100 the full control effect.

SMILES	IL-1B inflam inh	DT40 TDP1 no CPT	DT40 TDP1 CPT	ELG1 repair inh	TDP1 inh	Giardia killer
Cc1ccc(C)c(NC(=O)c2ccc(S(=O)(=O)N(C)CC3CCCO3)cc2)c1 (centres undefined)	-10	?	?	nt	nt	7
COc1ccc2c(CN3CCCCCCC3)cc(=O)oc2c1	48	?	?	nt	nt	nt
CCCCOc1ccccc1C(=O)NNC(=S)NC(=O)c1ccccc1[N+](=O)[O-]	67	18µM*	26µM*	4%	nt	-22
O=C(CCN1C(=O)/C(=C/c2ccc(Cl)cc2)SC1=S)Nc1cccnc1	6	?	29µM*	7%	2%	10
S=C1NC2=C(CCCC2=C2SCCCS2)C(c2ccccc2)N1 (centres undefined)	-5	?	?	11%	5%	-20
COc1ccccc1NC(=O)c1ccc(S(=O)(=O)N2CCCC(C)C2)cc1 (centres undefined)	-8	-30%	6%	-12%	11%	-2
Cc1cc(=O)[nH]c(N=N/C(=N/Nc2ccc(O)cc2)c2ccccc2)n1	112	6.5µM*	5.8µM*	-11%	?	2
CCOC(=O)CC(=O)CSc1nc(-c2cccnc2)cc(C)c1C#N	16	8%	10%	0%	0%	5
Cc1ccc(Cl)cc1NS(=O)(=O)c1cc2c(cc1F)NC(=O)CC2	nt	nt	nt	nt	-6%	nt
COc1cc(C)cc2oc(=O)c(CC(=O)NCCc3ccc(Cl)cc3)c(C)c12	nt	-26%	-27%	nt	5%	nt
COc1ccc(-c2nc(C(=O)Nc3cccc(C(C)=O)c3)nn2-c2ccccc2Cl)cc1	nt	16µM*	18µM*	nt	0%	nt
CC1(C(=O)NCCC(F)(F)F)Cc2c(-c3cccc(C(N)=O)c3)ccnc2O1 (centres undefined)	-9	0.82µM*	?	nt	nt	nt
COc1cccc(OC)c1/C(O)=C(\C#N)c1nc2ccccc2[nH]1	27	13µM*	?	-16%	8%	35
O=C(Sc1ccccc1)c1cccc(Cn2cc(C(F)(F)F)ccc2=O)c1	-12	16µM*	18µM*	4%	-3%	-1
O=S(=O)(c1ccccc1)N1CCC2(CC1)OCCN2S(=O)(=O)c1cccs1	13	21µM*	?	-4%	2%	12
Cc1c(C(=O)NCC(C)C)sc2ncnc(NCC3CCCO3)c12 (centres undefined)	nt	-9%	4%[9.04 µM]	nt	nt	nt
O=C(C[N+]12CCCc3cccc(c31)CCC2)c1ccc2ccc3cccc4ccc1c2c34	nt	5µM*	6.3µM*	nt	nt	nt
CC(=O)OCC(=O)Nc1cc(C#N)cc(NC(=O)COC(C)=O)c1Cl	nt	-3%	-3%	nt	nt	nt
O=C(NCCC1=CCCCC1)c1ccc2c(c1)N(Cc1ccccc1)C(=O)CS2	?	21µM*	?	?	5%	-3
N#Cc1ccccc1N1CCN(C(=O)c2ccc(NC(=O)c3ccc(Br)o3)cc2)CC1	-10	?	?	-21%	nt	16
O=C(OCC(=O)N1CCOCC1)c1ccccc1OCc1ccccc1	-5	0%	-7%	?	2%	-6
Cc1cccc(C)c1NC(=O)CSc1nc(C)c(CC(=O)c2ccc(Br)cc2)c(C)c1C#N	24	?	21µM*	-7%	0%	-16
COCCc1ccc(OC2(C)CCN(Cc3cccc(OCOC)c3)C2)cc1 (centres undefined)	-25	?	?	nt	nt	nt
CCN(C(=O)COC(=O)c1c(C)nsc1NC)c1ccccc1	47	-25%	-29%	-2%	1%	16
COc1cc(C)ccc1OCCn1c(-c2ccc(Cl)cc2)nc2ccccc2c1=O	nt	-8%	-6%	nt	nt	nt

Screens as filed in PubChem.
